Compound activity (PubChem)
hcDAF-12 act = activators of H. contortus DAF-12 nuclear receptor; HEK293 hcDAF-12 lit1-tk-luc reporter, luminescence; 0% DMSO, 100% Δ7-dafachronic acid; activation, % at 6.8 µM; 370,000 compounds, 1.4% hits; AID 652067;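 active means activation above the mean of all tested compounds plus 3 SD, cut at about 5.5% in these data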;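 further: 100% = response to 3 µM Δ7-dafachronic acid high control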
DAX1 inh-1 = DAX1 (NR0B1) inhibition, primary screen; HEK293T StAR-luciferase reporter, SF-1/DAX-1 repression relief; inhibition, % at 6.8 µM; 370,000 compounds, 1.1% hits;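 active means inhibition above the mean over all tested compounds plus 3 SD, cut at about 3.6% in these data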;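 further: 0% = DAX-1 cells with DMSO and 100% = cells lacking DAX-1 with DMSO; higher inhibition means more luminescence from relief of DAX-1 repression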
ssDAF12 agonist = S. stercoralis DAF-12 activation, primary screen; HEK293 ssDAF-12/GRIP1 lit1-tk-luc reporter, luminescence; % of 3 µM dafachronic acid response; activation, % at 6.8 µM; 370,000 compounds, 1% hits;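 active means activation above the mean over all tested compounds plus 3 SD, cut at about 0.9% in these data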;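 further: 0% = DMSO-only wells and 100% = 3 µM delta7-dafachronic acid wells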
GAA850 FXN act = frataxin GAA850 promoter activation. HEK293 lucGAA850 FXN promoter luciferase reporter, 24 h; percent of 10 µM SAHA response. activation, % at 6 µM. 360,000 compounds, 0.56% hits;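 active means activation above the average of all compounds screened plus 3 SD, cutoff fixed separately per campaign, cut at about 7.5% in these data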;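 further: 0% = DMSO wells and 100% = 10 µM SAHA wells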
hgDAF12 agonist = hgDAF-12 agonism, primary luciferase screen | HEK293 GAL4-hgDAF12 UAS-luciferase reporter, agonist luminescence; normalized to butyrate control | activation, % at 6.8 µM | 370,000 compounds, 1.8% hits;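 active means activation above a cutoff set at the mean of all screened compounds plus 3 SD, cut at about 10% in these data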;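 further: 0% = DMSO wells and 100% = sodium butyrate wells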
DAX1 inh-2 = NR0B1 (DAX1) inhibition; AID 504766; 340,000 compounds, 0.99% hits; HEK293 Gal4-DAX1 luciferase reporter, luminescence; inhibition, % at 6.75 µM;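 active means inhibition above the mean over all tested compounds plus 3 SD, cut at about 4.2% in these data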;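 further: 0% = DAX1-transfected cells with DMSO and 100% = empty-vector control cells with DMSO; inhibition shows as a rise in luminescence from relieved DAX1 repression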
Target sequence (P51843 207-470 limits assumed): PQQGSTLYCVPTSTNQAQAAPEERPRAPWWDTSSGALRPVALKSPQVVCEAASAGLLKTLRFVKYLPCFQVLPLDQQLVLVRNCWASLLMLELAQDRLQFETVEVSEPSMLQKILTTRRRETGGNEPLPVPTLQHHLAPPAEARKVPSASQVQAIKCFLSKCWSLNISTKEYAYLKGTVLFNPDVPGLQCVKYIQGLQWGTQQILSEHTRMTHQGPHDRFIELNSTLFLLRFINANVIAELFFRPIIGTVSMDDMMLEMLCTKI
Starred values were filed as active, the others as inactive; / = no result shown. Hits are enriched below; roughly 4.5% of the tested compounds scored in any of these assays.

SMILES | hcDAF-12 act | DAX1 inh-1 | ssDAF12 agonist | GAA850 FXN act | hgDAF12 agonist | DAX1 inh-2
CC(C)Sc1ccc(C(=O)Nc2ccc(F)cc2F)cn1 | 0.6 | 1.2 | -1.1 | 4.6 | 11.8* | 1.6
O=C(Nc1nc2ccccc2[nH]1)C1CCCO1 (stereo unspecified) | -0.9 | 0.1 | -1.6 | 1.3 | 4.0 | 1.1
COc1ccccc1NC(=O)C/C(C)=N/NC(=O)c1ccccn1 | 3.9 | 2.1 | 0.4 | 1.7 | 12.7* | 3.3
CCN(CC)c1ccc(C=C2C(=O)OC(C)(C(C)(C)C)OC2=O)cc1 (stereo unspecified) | 0.9 | -0.8 | -1.3 | 1.8 | 0.1 | 4.9*
Nc1cc(=O)[nH]c(=S)n1-c1ccccc1 | -1.3 | -0.5 | -1.0 | 2.7 | -0.5 | 1.0
CCc1noc(C)c1C(=O)Nc1nc2ccc(S(C)(=O)=O)cc2s1 | 0.6 | 2.4 | -0.8 | 1.2 | 5.6 | 1.1
NNC(=O)c1nnsc1-c1csnn1 | 5.4 | 1.9 | 0.6 | 0.6 | 10.5* | 4.0
Cc1cccc(C2=NN(c3ccccc3)[C@@H](C(=O)N3CCOC3=O)[C@@H]2C)c1 | 2.1 | 3.7* | -0.8 | -2.2 | 1.9 | 0.0
CCC1(c2ccc(Cl)cc2)NC(=S)N(c2ccc(C)c(C)c2)N1 (stereo unspecified) | 0.2 | -0.4 | -2.1 | 1.2 | 3.9 | -0.9
Cc1ccc(NC(=O)c2ccccc2F)c(NC(=O)c2ccccc2F)c1 | 5.0 | -0.3 | -0.3 | 3.8 | 2.7 | 7.6*
On1c(-c2ccccc2)nc2ccc(Cl)cc21 | 3.3 | 2.8 | -0.5 | 2.2 | 12.0* | 1.2
Cc1onc(-c2ccccc2Cl)c1C(=O)N1CCN(c2ccc(F)cc2)CC1 | -2.1 | -0.1 | -0.9 | -2.5 | -0.3 | 0.9
NC(=O)CC[C@H](NC(=O)OCc1ccccc1)C(=O)OCc1ccc(Cl)cc1 | 0.2 | 0.1 | -1.4 | 3.7 | -0.4 | 0.2
COc1ccc(NC(=O)c2ccc(Br)o2)cc1 | -0.1 | 1.2 | -0.5 | 4.3 | 8.9 | 1.5
O=C(Nc1ccc2[nH]c(=O)[nH]c2c1)Nc1ccc(F)cc1F | -1.9 | 0.1 | -1.7 | 3.1 | -1.8 | 0.1
CCOc1cc2c(cc1/C=C/C(=O)O)OC(C)C2 (stereo unspecified) | -2.0 | -0.8 | -1.1 | -0.2 | -3.9 | 4.7*
COc1cc(OC)cc(C(=O)/C=C2\Sc3ccccc3N2C)c1 | -1.1 | 0.4 | -1.4 | 3.4 | 3.6 | -0.5
Cc1cc(NS(=O)(=O)c2ccc(NC(=O)CSc3nc4sc(C)c(C)c4c(=O)n3Cc3ccco3)cc2)nc(C)n1 | -2.2 | 1.2 | -0.2 | / | -2.3 | /
N#Cc1ccc(Nc2ccccc2)c(N)c1 | -2.4 | 0.1 | -1.1 | 2.6 | 1.3 | -0.2
Cn1c(N)c(C(=O)COC(=O)Cc2c(F)cccc2Cl)c(=O)n(C)c1=O | 0.4 | -0.5 | -0.7 | -0.1 | 0.7 | -0.7
COc1ccc(NC(=S)NC(=O)/C=C/c2ccco2)cc1 | 0.9 | 0.3 | -1.0 | 1.7 | 9.6 | 4.8*
COc1ccc(Nc2nc(C)c(-c3ccccc3)s2)cc1 | 6.2* | 1.5 | 0.0 | 5.3 | 7.5 | 0.9
COC(=O)Nc1nnc(-c2ccccc2OC)s1 | 4.9 | 0.8 | 0.4 | 7.0 | 5.5 | 2.3
COc1cccc(CNC(=O)CCNS(=O)(=O)c2cccc3nsnc23)c1 | 0.0 | 0.4 | -1.4 | 1.0 | 1.2 | 8.6*
COc1ccc(-n2c(SCc3cccc4ccccc34)nnc2-c2ccccc2)cc1 | -2.7 | -1.6 | -1.7 | / | -0.9 | /
SMILES | hcDAF-12 act | DAX1 inh-1 | ssDAF12 agonist | GAA850 FXN act | hgDAF12 agonist | DAX1 inh-2
COc1ccc(Cn2ccc3ccc(-c4ccc5ccn(C(=O)C6CCC6)c5c4)cc32)cc1 | -1.9 | -1.1 | -0.1 | / | 5.6 | /
CCC(=O)NC(Cc1ccccc1)c1nc2ccccc2[nH]1 (stereo unspecified) | 0.8 | -0.4 | -0.5 | 1.1 | -3.0 | 4.2*
Cc1nc2cc(NC(=O)NCc3ccc4c(c3)OCO4)ccc2o1 | -1.7 | 0.1 | -1.5 | 0.4 | 2.9 | 1.3
CCOC(=O)c1[nH]c2c(c1C)C(=O)CC(c1ccco1)C2 (stereo unspecified) | -1.9 | 7.0* | -0.3 | 0.5 | -4.5 | -2.5
Cc1cc(NCc2ccccn2)n2ncc(-c3ccc(Cl)cc3)c2n1 | 2.9 | 1.0 | -0.7 | 1.8 | 8.5 | /
Cc1cc(NC(=O)c2ccccc2Cl)no1 | 1.5 | 0.9 | -0.1 | 1.7 | 3.5 | 2.6
CC(=O)CC[C@H]1CC[C@]2(CCCN(C(=O)C(C)(C)C)C2)O1 | 0.3 | 0.2 | 2.2* | / | -0.9 | /
O=C(c1cc(F)ccc1F)N1CCCC(c2nc(-c3cccs3)no2)C1 (stereo unspecified) | -2.0 | 0.6 | -0.8 | / | 4.8 | /
O=C(COc1cccc(F)c1)NNC(=O)c1cccc(-n2cccc2)c1 | -0.8 | 0.4 | -0.7 | 1.8 | 3.2 | 1.5
O=C(NCc1ccccc1)Nc1ccccc1C(=O)N1CCCC1 | 1.6 | 1.2 | -1.3 | / | -1.6 | /
CC1CCN(c2ccccc2NC(=O)c2cc([N+](=O)[O-])ccc2N2CCOCC2)CC1 | -2.1 | -0.3 | -1.1 | 12.3* | -0.4 | 1.0
O=C(NNC1=C(C(=O)C(F)(F)F)CCC1)c1cccc(Cl)c1 | 2.2 | 2.1 | -1.1 | -0.8 | 12.9* | 5.2*
Cc1cc(NCc2ccccn2)n2ncc(-c3ccccc3)c2n1 | 5.1 | 2.8 | 1.3* | 1.7 | 12.4* | 4.7*
CCCCNC(=O)c1nc(-c2cccs2)oc1-c1ccc(Cl)cc1 | -0.7 | -1.1 | 0.9* | / | 3.1 | /
Cn1c(COc2ccc(F)cc2)nc2ccccc21 | 4.1 | 0.7 | -0.2 | 3.6 | 9.3 | 2.2
Cc1ccc(OCCC(=O)OCC(=O)Nc2ccc(C)c(S(=O)(=O)N3CCOCC3)c2)cc1 | -0.1 | 3.7* | -1.2 | 3.4 | 1.0 | -0.2
O=C(CN1CCN(Cc2ccc3c(c2)OCO3)CC1)Nc1ccc2c(c1)OCO2 | 0.8 | -0.2 | -1.2 | -0.2 | 0.9 | 2.4
COC(=O)c1cnn(-c2ccccc2)c1/C=N/NC(=S)Nc1ccccc1 | -1.7 | -0.3 | -1.5 | 0.4 | -0.7 | /
COc1ccc(NC(=O)CC2C(=O)N(CCc3ccccc3)C(=S)N2Cc2cccnc2)cc1 (stereo unspecified) | -1.6 | -1.0 | -1.9 | -0.2 | -0.1 | 0.6
Cc1ccc(-c2nc(-c3ccccn3)sc2CC(=O)O)cc1 | -1.4 | 0.0 | -1.1 | 1.4 | 6.0 | -0.1
O=C(CSc1cn[nH]n1)Nc1nc2ccccc2s1 | 6.0* | 0.5 | 0.2 | 1.9 | 5.3 | 1.1
O=C(COc1ccccc1)NCC(=O)Nc1ccncc1 | 1.0 | 0.0 | -0.7 | 2.4 | 10.7* | -1.0
Cc1ccc(NC(=O)C(=O)NCC2CCCO2)cc1C (stereo unspecified) | 2.1 | 2.7 | -0.2 | 2.5 | 5.3 | 5.8*
Cc1c(NC(=O)c2ccc(S(=O)(=O)N(C)C)cc2)cccc1-n1cnnn1 | 0.0 | -1.5 | -0.9 | 0.9 | 0.9 | -0.2
CCC(=O)Nc1ccc2c(c1)ncn2C | -1.2 | -0.7 | -1.2 | 1.9 | 1.7 | -1.2
